Results filed as inconclusive are left out. Entries that show only a call come without a potency. For some of these results: Results with a measured potency or affinity are listed apart. The source holds several records for some structures; these can differ, active in one and inactive in another. Activity calls are given as the source filed them.
Assays:
[1] = Ebola virus entry assay, blue channel fluorescence
[2] = Ebola virus entry assay, reporter ratio channel; AC50: Channel type: primary unless noted; outcome: Channel type: primary unless noted
[3] = Ebola virus entry assay, blue channel (ratio component)
[4] = Ebola virus entry cell assay, ratio channel
[5] = High-throughput drug toxicity screening in the BPDCN cell line Gen2.2 (AID 1224824); details: Gen2.2 BPDCN cells; at 45.8 µM (top of the series);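 further: cells exposed to compounds for 48 h before reading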
Outline: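 Readout is ATP luminescence from Gen2.2 cells after two days of drug exposure in serum-containing medium at 37 °C. Values express percent activity, with vehicle defining full signal and 9.2 uM bortezomib defining zero.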

[6] = High-throughput drug toxicity screening in the BPDCN cell line Cal-1 (AID 1224825); details: Cal-1 BPDCN cell viability, qHTS; at 45.8 µM (top of the series)
Outline: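 Cal-1 cells, 500 per well in phenol-red-free RPMI with 10% FBS, exposed to compounds for 48 hours at 37C, 5% CO2. Viability read by CellTiter-Glo luminescence; percent activity normalized to DMSO (100%) and 9.2 uM bortezomib final (0%).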

[7] = qHTS assay for measurement of the activity of small molecule inhibitors on Zika virus induced Caspase-3 activity in human astrocytoma cells (AID 1224859; active means well fitted curve in the direction sought with a large enough effect; an effect the other way counts as inactive or inconclusive); details: SNB-19 ZIKV-induced caspase-3/7, luminescence, 6 h; series mostly up to 45.7 µM
Outline: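 Human SNB-19 astrocytoma cells in RPMI 1640 with 10% FBS receive compound one hour ahead of Zika virus at 2 FFU/cell. After 6 h infection, caspase-3/7 activity is detected by Caspase-Glo luminescence.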

[8] = qHTS Screen of the MIPE 4.0 Collection Against Ewings Sarcoma (EW8) (AID 1259255; active means well fitted curve in the direction sought with a large enough effect; an effect the other way counts as inactive or inconclusive; further: potency means the concentration at half of the fitted maximal effect; nearly all actives have a fitted effect of over 35% in size); details: EW8 Ewing sarcoma viability, CellTiter-Glo, 48 h; series mostly up to 45.8 µM
Outline: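 Viability screen: 48 h incubation at 37C, 95% humidity, 5% CO2 with serially titrated compound, followed by CellTiter-Glo readout.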

[9] = qHTS assay to identify small molecule inhibitors of chordoma cells - UCH-1 (AID 1259355; active means well fitted curve in the direction sought with a large enough effect; an effect the other way counts as inactive or inconclusive; further: nearly all actives have a fitted effect of over 55% in size); details: UCH-1 chordoma viability, CellTiter-Glo, 48 h, combination; series mostly up to 46.1 µM
Outline: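 Cells (800/well) were seeded and left overnight at 37 C, 5% CO2, then treated with drugs at 15 concentrations plus a combination mix of auranofin, camptothecin, doxorubicin, rubitecan and topotecan. Viability after 48hr was read by CellTiter-Glo luminescence.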

[10] = qHTS assay to identify small molecule inhibitors of chordoma cells - UCH-2 (AID 1259356; active means well fitted curve in the direction sought with a large enough effect; an effect the other way counts as inactive or inconclusive); details: UCH-2 chordoma viability, CellTiter-Glo ATP luminescence, 48 h; series mostly up to 46.1 µM
[11] = Immunotoxin (HA22) sensitization/mitigation study. Vehicle arm (PBS) (AID 1159510); details: cancer cells viability with PBS vehicle (HA22 study); series mostly up to 46.1 µM; further: potency means the concentration at half of the fitted maximal effect
[12] = Immunotoxin (SS1P) sensitization/mitigation study. Vehicle arm (DMEM) (AID 1159513); details: cell viability with vehicle (DMEM); series mostly up to 46.1 µM; further: potency means the concentration at half of the fitted maximal effect
[13] = qHTS assay for measurement of the activity of small molecule inhibitors on Zika virus induced Caspase-3 activity in human iPSC derived neural progenitor cells (hNPCs) (AID 1224857; active means well fitted curve in the direction sought with a large enough effect; an effect the other way counts as inactive or inconclusive; further: nearly all actives have a fitted effect of over 65% in size); details: hNPCs ZIKV-induced caspase-3/7, Caspase-Glo luminescence, 6 h; series mostly up to 45.7 µM
Outline: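 Pretreat hNPCs with compound 1 h; infect ZIKV 2 FFU/cell; 6 h 37 C, 5% CO2; Caspase-Glo 3/7, 30 min RT; luminescence; normalize to no-virus and virus-only wells.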

[14] = Ebola virus entry reporter assay, green channel fluorescence

SMILES: CC(C)CC(N(C)C)C1(c2ccc(Cl)cc2)CCC1 (stereo not given)
- outcome [1]: inactive
- outcome [2]: inactive
- outcome [3]: inactive
- outcome [4]: inactive
- cell viability, % of control (lower = more cytotoxic) [5]: 134%
- viability (% of control) [6]: 105%
- outcome [7]: inactive
- Potency [8]: 18.7 µM (active)
- Potency [9]: inactive
- Potency [10]: inactive

SMILES: CC[C@@]1(c2ccccc2)NC(=O)N(C)C1=O
- outcome [1]: inactive
- outcome [2]: inactive
- outcome [3]: inactive
- outcome [4]: inactive

SMILES: NNCCc1ccccc1
- outcome [1]: inactive
- outcome [2]: inactive
- outcome [3]: inactive
- outcome [4]: inactive

SMILES: Nc1ncn([C@@H]2O[C@H](CO)[C@@H](O)[C@H]2O)c(=O)n1
- outcome [1]: inactive
- outcome [2]: inactive
- outcome [3]: inactive
- outcome [4]: inactive
- Potency [11]: 4.18 µM (active)
- Potency [12]: 14.8 µM (active)

SMILES: CCOC(=O)Nc1ccc2c(c1)N(C(=O)CCN1CCOCC1)c1ccccc1S2
- outcome [1]: inactive
- AC50 [2]: 39.8 µM (active)
- outcome [3]: inactive
- outcome [4]: inactive

SMILES: CCN(C(C)=O)c1cccc(-c2ccnc3c(C#N)cnn23)c1
- outcome [1]: inactive
- outcome [2]: inactive
- outcome [3]: inactive
- outcome [4]: inactive
- Potency [13]: inactive
- outcome [7]: inactive
- Potency [9]: inactive
- Potency [10]: inactive

SMILES: CC[C@@]1(O)C(=O)OCc2c1cc1n(c2=O)Cc2cc3c(CN(C)C)c(O)ccc3nc2-1
- outcome [1]: inactive
- AC50 [2]: 7.94 µM (active)
- outcome [3]: inactive
- AC50 [4]: 5.62 µM (active)
- Potency [11]: 0.0118 µM (active)
- Potency [12]: 5.9 µM (active)

SMILES: CN(C)CCOC(c1ccc(Cl)cc1)c1ccccn1 (stereo not given)
- outcome [1]: inactive
- AC50 [2]: 39.8 µM (active)
- outcome [14]: inactive
- outcome [4]: inactive

SMILES: NCC1(CC(=O)O)CCCCC1
- outcome [1]: inactive
- outcome [2]: inactive
- outcome [3]: inactive
- outcome [4]: inactive
- cell viability, % of control (lower = more cytotoxic) [5]: 114%
- viability (% of control) [6]: 104%
- Potency [13]: inactive
- outcome [7]: inactive
- Potency [9]: inactive
- Potency [10]: inactive

SMILES: OCCOCCN1CCN(C(c2ccccc2)c2ccc(Cl)cc2)CC1 (stereo not given)
- outcome [1]: inactive
- AC50 [2]: 31.6 µM (active)
- outcome [14]: inactive
- outcome [4]: inactive

SMILES: CN[C@H]1CC[C@@H](c2ccc(Cl)c(Cl)c2)c2ccccc21
- AC50 [2]: 1.58 µM (active)

SMILES: NC(=Nc1ccccc1)Nc1ccccc1
- AC50 [2]: 31.6 µM (active)
- outcome [2]: inactive

SMILES: OC1(c2ccc(Cl)c(C(F)(F)F)c2)CCN(CCCC(c2ccc(F)cc2)c2ccc(F)cc2)CC1
- AC50 [2]: 2.82 µM (active)

SMILES: CC(C)NCC(O)COc1cccc2[nH]ccc12 (stereo not given)
- outcome [1]: inactive
- AC50 [2]: 39.8 µM (active)
- outcome [4]: inactive

SMILES: CCCCC(CC)CN=C(N)NC(N)=NCCCCCCN=C(N)NC(N)=NCC(CC)CCCC (stereo not given)
- outcome [2]: inactive

SMILES: CCN1/C(=C/C=C/c2sc3ccccc3[n+]2CC)Sc2ccccc21
- outcome [2]: inactive

SMILES: O=C(CCCN1CCC(O)(c2ccc(Cl)cc2)CC1)c1ccc(F)cc1
- AC50 [2]: 10 µM (active)

SMILES: CCCCCCCCCCCCCC[N+](C)(C)Cc1ccccc1
- AC50 [2]: 25.1 µM (active)

SMILES: C[C@H]1c2cccc(O)c2C(O)=C2C(=O)[C@]3(O)C(O)=C(C(N)=O)C(=O)[C@@H](N(C)C)[C@@H]3[C@@H](O)[C@@H]21
- outcome [1]: inactive
- AC50 [2]: 20 µM (active)
- outcome [4]: inactive

SMILES: CC(C)Oc1ccc2c(=O)c(-c3ccccc3)coc2c1
- outcome [2]: inactive
- outcome [3]: inactive

SMILES: CCCN1C[C@H](CSC)C[C@@H]2c3cccc4[nH]cc(c34)C[C@H]21
- outcome [1]: inactive
- AC50 [2]: 7.94 µM (active)
- outcome [4]: inactive

SMILES: Cc1cccc(C)c1NC(=O)CN1CCN(CCCC(c2ccc(F)cc2)c2ccc(F)cc2)CC1
- AC50 [2]: 3.16 µM (active)

SMILES: O=C(O)C1(C(=O)O)CCC1.[NH2-].[NH2-].[Pt+2]
- outcome [1]: inactive
- outcome [2]: inactive
- outcome [4]: inactive

SMILES: O=[N+]([O-])c1ccc(O)c2ncccc12
- AC50 [2]: 28.2 µM (active)

SMILES: COC(=O)Nc1nc2ccc(C(=O)C3CC3)cc2[nH]1
- AC50 [2]: 7.94 µM (active)

Reference: PubChem BioAssay (NCATS)
